The source of these data is PubChem BioAssay.

The nature of experiment [1]: sensitizers of A549 cells to miR-34 induction, primary screen, imaging, A549 dox-inducible miR-34, nuclei and caspase counts (AID 1347080). Particulars: A549 miR-34 inducible, Hoechst nuclei count, 48 h.
Experiment [2] is described as follows: growth inhibition of DIPG glioma cells, dose response, cell-based, SU-DIPG-XIII, MIPE5.0, CellTiter-Glo, qHTS (AID 1347064; cut-off not given, nearly all actives have AC50 up to about 23 µM;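 on AC50: cells exposed to compound for 48 hours before the viability read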). Particulars: SU-DIPG-XIII viability, CellTiter-Glo ATP luminescence.
A short description of experiment [3]: viability loss in pontine glioma line – cell-based, SU-DIPG-XXV, MIPE5.0, CellTiter-Glo, qHTS, dose response (AID 1347065; cut-off not given, nearly all actives have AC50 up to about 26 µM;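 further: cells exposed to compound for 48 hours before ATP readout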). Particulars: CellTiter-Glo ATP luminescence.
The nature of experiment [4]: JHH-DIPG-1 glioma cell viability, MIPE5.0 library, CellTiter-Glo luminescence, qHTS (AID 1347067; cut-off not given, nearly all actives have AC50 up to about 26 µM;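 further: cells exposed to compound for 48 hours before readout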). Particulars: JHH-DIPG-1 glioma viability, CellTiter-Glo ATP luminescence. A general note: ATP-based viability assays read luminescence as a measure of living cells.
The nature of experiment [5]: SU-DIPG-VI glioma cell viability, MIPE4.0 library, CellTiter-Glo luminescence, qHTS (AID 1347066; cut-off not given, nearly all actives have AC50 up to about 30 µM;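 further: cells exposed to compound for 48 hours before readout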). Particulars: CellTiter-Glo ATP luminescence.
Experiment [6] in a line: liver-stage malaria parasite growth inhibition, primary screen, cell-based, HepG2, luciferase luminescence, HepG2 viability (AID 624349; in the data active means parasite load remaining mostly below about 12%, no sharp cut-off; inactive means mostly above about 10%;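 further: 100% = mean of DMSO negative control wells on the same plate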). Particulars: P. berghei liver stage in HepG2, luciferase luminescence, concentration not given here; parasite load remaining: stronger effect = lower value; viability: measured here: HepG2 viability without parasites.
The nature of experiment [7]: growth inhibition of DIPG glioma cells, dose response, cell-based, SU-DIPG-IV, MIPE4.0, CellTiter-Glo, qHTS (AID 1347063; cut-off not given, nearly all actives have AC50 up to about 30 µM;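 further: compound exposure lasted 48 hours before the viability readout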). Particulars: SU-DIPG-IV viability, CellTiter-Glo ATP luminescence.
Experiment [8] in a line: SU-DIPG-XXV glioma cell viability, MIPE5.0 library, qHTS (AID 1347068; cut-off not given, nearly all actives have IC50 up to about 30 µM).
The nature of experiment [9]: survival rescue of mitochondrial mutant cells in low glucose, primary screen, MELAS cybrids, Rieske KO mouse fibroblasts, CellTiter-Glo (AID 1508586;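 active means mean z-score across replicates of 1.96 or higher in either the MELAS or the Rieske mutant cell line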;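 further: z relative to plate mean and SD of compound and empty wells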).
Setting [10] is: stronger effect = lower value, cell number ratio, induced over uninduced.
The mark [11] stands for this setting: measured here: relative caspase fold change +Dox/-Dox.
Where [12] appears, read: measured here: total cells with miR-34 induction, stronger effect = lower value.
Where [13] appears, read: measured here: total cells without miR-34 induction.

“And” between values parts separate entries of the source, which are not always exact repeats. Equal entries are not always repeated. Records with an inconclusive call do not appear. The source made the active and inactive calls.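 How the source made its calls, unless noted: active means compounds whose cell count with miR-34 switched on is under 0.7 times the count with it off; inactive means the rest.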

In the case of `CCCCCCCCCCCCCCCCSP(=O)([O-])OCC[N+](C)(C)C`, the values for the fold change in [1] (setting [10]) and in experiment [1] (setting [11]) were 0.933 (inactive) and 0.479, respectively. Moreover, the cell count in experiment [1] (setting [12]) was 5080; in experiment [1] (setting [13]) it was 5450.
In the same order, the values of `c1cc2ccc(N3CCNCC3)cc2cn1` are 0.985 (inactive), 0.763, 5520 and 5610.
`CCCCC/C=C\C/C=C\C/C=C\C/C=C\CCCC(=O)NCCF`: the fold change in [1] (setting [10]) was 1 (inactive); in [1] (setting [11]) it was 1.18. Also, the cell count in experiment [1] (setting [12]) and in [1] (setting [13]) was 5320 throughout.
Usually AC50 stands for the concentration giving half of the maximal activity seen. In the case of `CCCCCCC(C)(C)c1cc(O)c2c(c1)OC(C)(C)C1CC=C(CO)C[C@H]21` (some centres undefined), the AC50 in experiment [2] was 9.34 µM (active); in experiment [3] it was 7.42 µM (active); in experiment [4] it was 7.42 µM (active).
`C[C@@H](C1CC[C@@]2(O)C3=CC(=O)[C@@H]4C[C@@H](O)[C@@H](O)C[C@]4(C)[C@H]3CC[C@]12C)[C@H](O)CCC(C)(C)O` (some centres undefined): the outcome in experiment [2], in [3] and in [4] was inactive.
For `CCCCC/C=C\C/C=C\C/C=C\C/C=C\CCCC(=O)NCCCC(=O)O`, the fold change in experiment [1] (setting [10]) was 0.955 (inactive); in [1] (setting [11]), 1.25. Also, the figures for the cell count in experiment [1] (setting [12]) and in experiment [1] (setting [13]) were 5500 and 5760, respectively.
Take `C[C@H]1[C@@H](C(=O)C[C@H]2O[C@@H]3O[C@]4(C)CC[C@H]5[C@H](C)CC[C@@H]([C@H]2C)[C@@]35OO4)O[C@@H]2O[C@]3(C)CC[C@H]4[C@H](C)CC[C@@H]1[C@@]24OO3`: in experiment [5], the molecule was classed as inactive.
In general, viability refers to a read-out of living cells in per cent, often relative to untreated cells. For `O=c1[nH]c2ccccc2n1C1CCN(Cc2ccc(-c3[nH]c4cc5ncnc5cc4nc3-c3ccccc3)cc2)CC1`, the parasite load remaining in experiment [6] is 45.5% (inactive). Besides, the viability in [6] worked out at 115%. In addition, the values for the AC50 in experiment [7], in [3] and in [5] were 16.6 µM (active), 23.5 µM (active) and 14.8 µM (active), respectively.
For `C[N+]1(C)[C@@H]2CC(OC(=O)C(CO)c3ccccc3)C[C@H]1[C@@H]1O[C@@H]12` (some centres undefined), the fold change is 0.929 (inactive) in experiment [1] (stronger effect = lower value) and 1.43 in experiment [1] (setting [11]). Further, the cell count in [1] (setting [12]) was 8500; in [1] (setting [13]), 9160.
Consider `C[C@H]1[C@@H](CC(C[C@H]2O[C@@H]3O[C@]4(C)CC[C@H]5[C@H](C)CC[C@@H]([C@H]2C)[C@@]35OO4)CS(=O)(=O)c2ccc(COC(=O)N(C)C)cc2)O[C@@H]2O[C@]3(C)CC[C@H]4[C@H](C)CC[C@@H]1[C@@]24OO3` (some centres undefined), for which the concentration at half-maximal activity (AC50) in experiment [7] was 0.209 µM (active).
Consider `C[C@@H]1CC([C@H](O)CC2CC(=O)NC(=O)C2)C(=O)[C@@H](C)C1` (some centres undefined), for which the fold change in experiment [1] (stronger effect = lower value) was 1.01 (inactive); in [1] (setting [11]), 1.96. Also, the cell count in experiment [1] (setting [12]) turned out to be 1800; in experiment [1] (setting [13]), 1780.
In the case of `Cc1sc2c(c1C)C(c1ccc(Cl)cc1)=NC(CC(=O)Nc1ccc(O)cc1)c1nnc(C)n1-2` (centres undefined), the molecule was called inactive in [8]. Besides, the fold change in [1] (setting [10]) is 0.898 (inactive); in experiment [1] (setting [11]) it was 0.692. In addition, the cell count in experiment [1] (setting [12]) turned out to be 4940; in experiment [1] (setting [13]), 5500. Also, the z-score was -0.542 (inactive) in experiment [9] (MELAS cybrid survival, CellTiter-Glo 48 h, stronger effect = higher value) and -4.37 in [9] (Rieske KO mouse fibroblast survival, CellTiter-Glo 72 h).
On to `CCCCC/C=C\C/C=C\C/C=C\C/C=C\CCCC(=O)N(C)C`, for which the results for the fold change in [1] (setting [10]) and in experiment [1] (setting [11]) were 0.925 (inactive) and 1.14, respectively. Also, the cell count in experiment [1] (setting [12]) was 5340; in experiment [1] (setting [13]) it was 5780.
As to `Cc1cc(C(C#N)c2ccc(Cl)cc2)c(Cl)cc1NC(=O)c1cc(I)cc(I)c1O` (centres undefined), the fold change was 0.964 (inactive) and 0.906 (inactive) and 0.861 (inactive) in experiment [1] (setting [10]); 0.325 and 0.48 and 1.33 in [1] (setting [11]). The cell count in experiment [1] (setting [12]) was 8250 and 7900 and 8930; in [1] (setting [13]) it was 8560 and 8730 and 10400.
Take `CC(C)CC(NP(=O)(O)OC1OC(C)C(O)C(O)C1O)C(=O)NC(Cc1c[nH]c2ccccc12)C(=O)O` (centres undefined): the fold change is 0.95 (inactive) in experiment [1] (stronger effect = lower value) and 0.289 in experiment [1] (setting [11]). Besides, the cell count is 9030 in [1] (setting [12]) and 9510 in experiment [1] (setting [13]).
Take `COc1ccc(/C=C\c2cc(OC)cc(OC)c2)cc1`: the figures for the fold change in experiment [1] (setting [10]) and in experiment [1] (setting [11]) were 1.08 (inactive) and 1.44, respectively. In addition, the results for the cell count in experiment [1] (setting [12]) and in experiment [1] (setting [13]) were 1220 and 1130, respectively.
As for `CN[C@@H]1CC2OC(C)([C@@H]1OC)n1c3ccccc3c3c4c(c5c6ccccc6n2c5c31)C(=O)NC4` (some centres undefined), the fold change in [1] (stronger effect = lower value) was 0.831 (inactive); in experiment [1] (setting [11]), 0.918. The cell count in experiment [1] (setting [12]) was found to be 692; in experiment [1] (setting [13]) it was 832.
